Measured values as given in PubChem BioAssay (NCI).
The panel holds about 83,000 compounds, 20% with a hit somewhere; the sample as a whole holds those more often.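 Cell lines were cultured in 96-well plates, exposed to a single compound concentration, and assessed for percent growth 48 hours later.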 A number with no mark means an inactive call. Activity calls are given as the source filed them. The calls were made as follows: active = growth percent below 10; inactive = the rest.

Columns and labels:
Test in all cases: NCI-60 one-dose screen, 48 h (100 = growth as untreated, 0 = no growth, -100 = all killed)
Conditions in all cases: 10 µM unless noted
HCT-15 colon = tested on: HCT-15 colon
HT29 colon = tested on: HT29 colon
SNB-75 CNS = tested on: SNB-75 CNS
SNB-19 CNS = tested on: SNB-19 CNS
U251 CNS = tested on: U251 CNS
PC-3 prostate = tested on: PC-3 prostate
LOX IMVI melanoma = tested on: LOX IMVI melanoma
UACC-62 melanoma = tested on: UACC-62 melanoma
SK-MEL-28 melanoma = tested on: SK-MEL-28 melanoma

Structure (SMILES)	growth (HCT-15 colon)	growth (HT29 colon)	growth (SNB-75 CNS)	growth (SNB-19 CNS)	growth (U251 CNS)	growth (PC-3 prostate)	growth (LOX IMVI melanoma)	growth (UACC-62 melanoma)	growth (SK-MEL-28 melanoma)
CCOc1ccc(C(C)=O)cc1NC(=O)c1cccc(-c2nnn(CC)n2)c1	46.8%	7.72% (active)	6.99% (active)	36.5%	22.1%	27.3%	49.2%		
C=C1C(=O)O[C@H]2[C@H]1CC/C(C=Nc1ccc(C(F)(F)F)cc1N)=C\CC[C@@]1(C)O[C@@H]21	2.23% (active)	1.96% (active)	41.1%	44%	14.6%	14.2%	-48.9% (active)		
O=C(CCl)Oc1ccc(-c2ccccc2)c(Br)c1	110%	109%	95.6%	107%	102%	97.2%	97%	99.6%	107%
CCOC(=O)c1c(C(=O)OCC)c2cc(-c3ccn4c(C(=O)c5ccccc5)c(C(=O)OCC)c(C(=O)OCC)c4c3)ccn2c1C(=O)c1ccccc1	95.6%	97.3%	84.1%	100%	99.7%	80.6%	85.1%	85.2%	113%
CC[C@]1(O)C[C@@H]2CN(CCc3c([nH]c4ccccc34)[C@@](C(=O)OC)(c3cc4c(cc3OC)N(C)[C@H]3[C@@](O)(C(N)=O)[C@H](O)[C@]5(CC)[C@@H]6C[C@@H]6CN6CC[C@]43[C@@H]65)C2)C1	11.9%	2.2% (active)	50.8%	30.9%	10.7%	20.7%	18.3%	35.7%	68.1%
COc1ccc(Nc2cc(C)nc(N3CCN(c4ccnc5cc(Cl)ccc45)CC3)n2)cc1	14.8%	9.85% (active)	42.7%	48.1%	37.6%	33%		17.7%	59.9%
CC/C=C\C/C=C\C[C@H]1C/C=C2/C(=O)C=C[C@@H]2C/C=C\CCC(=O)O1	0.621% (active)	-40.5% (active)	64%	28%	-23.2% (active)	2.76% (active)	-59.7% (active)		
O=C1c2c(O)cc(O)cc2-c2c(-c3ccc(O)cc3)oc3cc(O)cc1c23	57.5%	88.8%	26.4%	44.8%	25.5%	50.5%	17.9%		
NC(=NCCCOc1ccc(Cl)cc1)Nc1ccc(C(F)(F)F)cc1	54%	3.11% (active)	35.4%	26.4%	33%	26.9%	9.81% (active)		
CC/C=C\C[C@H]1C/C=C2/C(=O)C=C[C@H]2C/C=C\CCCC(=O)O1	29.8%	6.12% (active)	38.6%	40.3%	10.4%	36%	6.07% (active)		
COc1cccc2c1C(=O)c1c(O)c3c(c(O)c1C2=O)C[C@](O)(C(=O)CO)C[C@H]3O[C@@H]1C[C@@H](NC(=O)CCCCCN(C)C2(c3ccc(F)cc3)CC3CCC2C3)[C@H](O)[C@@H](C)O1 (some centres not stated)	0.779% (active)	-55.5% (active)	41.3%	10.4%	-100% (active)	-82.7% (active)	-90.5% (active)		
COC(=O)c1ccc(Cn2cnc3c(N)ncnc32)cc1	99.8%	98.6%	86.7%	104%	111%	111%		102%	104%
Cc1ccc2oc(=O)cc(C3c4ccc([nH]4)C(c4cc(=O)oc5ccc(C)cc45)c4ccc([nH]4)C(c4cc(=O)oc5ccc(C)cc45)c4ccc([nH]4)C(c4cc(=O)oc5ccc(C)cc45)c4ccc3[nH]4)c2c1 (configuration not stated)	-46.9% (active)	-75.7% (active)	-42% (active)	-29.6% (active)	-80.7% (active)	-27.2% (active)	-70.6% (active)	-57% (active)	-53.2% (active)
Cc1ccc(NC(=O)C2CCC(CN3CCN(C)CC3)CC2)cc1Nc1nccc(-c2cccnc2)n1 (configuration not stated)	95.2%	100%	77.6%	100%	95%	103%	90.8%	103%	99.7%
COc1ccc(CN2c3ccccc3Sc3ccccc32)c(C(F)(F)F)c1	37.3%	2.45% (active)	7.8% (active)	32.7%	20.6%	26.9%	54.7%		
OCCN1CCN(c2nc(Nc3ccc(-c4nc5ccccc5[nH]4)cc3)c3cn[nH]c3n2)CC1	-78.9% (active)	-91.4% (active)	-96.6% (active)	-76.7% (active)	-99.7% (active)	-76.1% (active)	-89.2% (active)		

Structure (SMILES)	growth (HCT-15 colon)	growth (HT29 colon)	growth (SNB-75 CNS)	growth (SNB-19 CNS)	growth (U251 CNS)	growth (PC-3 prostate)	growth (LOX IMVI melanoma)	growth (UACC-62 melanoma)	growth (SK-MEL-28 melanoma)
O=C(Nc1ccc(Cl)cc1)c1cc2cc(F)ccc2cc1O	13.1%	72.5%	18.7%	21.3%	5.79% (active)	9.4% (active)	17.8%	10.9%	12.1%
Cc1cc(N2CCN(c3ccnc4cc(Cl)ccc34)CC2)nc(NC2CCCCC2)n1	3.54% (active)	6.72% (active)	58.2%	56.6%	30.7%	22.2%		-48.7% (active)	23.9%
CCC#CC[C@H](O)C/C=C1/C(=O)C=C[C@@H]1C/C=C\CCCC(=O)OC	3.26% (active)	-80.2% (active)	43.5%	23.8%	0.174% (active)	1.55% (active)	-72.2% (active)		
c1ccc(Cn2cc(-c3nc4ccccc4s3)c3cccnc32)cc1	109%	100%	91%	110%	100%	97%	99.3%	97.6%	113%
COc1cccc(-c2nc(SCC(=O)Nc3ccc(C(=O)/C=C/c4ccc(OC)c(OC)c4)cc3)[nH]c(=O)c2C#N)c1	83.6%	102%	71.8%	76.3%	85.3%	100%	81.4%		
COc1cccc(/C=C2\Oc3cc(OCCN4CCCC4)ccc3C2=O)c1	67%	35.2%	87.3%	102%	92.1%	83.6%	76.1%	106%	102%
COc1cc2c(cc1O)CC[C@@H]1[C@@H]2CC[C@]2(C)[C@@H](OCCN(C)C)CC[C@@H]12	34%	3.38% (active)	17.8%	52.4%	27.4%	45.4%	52.5%		
FC(F)(F)Oc1ccc2nc3nc4ccc[nH]c4cc3c2c1	87%	73.9%	61.7%	58.3%	65.6%	80%	80%	81%	94.6%
CC[C@H]1OC(=O)[C@H](C)[C@@H](O[C@H]2C[C@@](C)(OC)[C@@H](O)[C@H](C)O2)[C@H](C)[C@@H](O[C@@H]2O[C@H](C)C[C@H](N(C)C)[C@H]2O)[C@](C)(O)C[C@H](C)CN(C)[C@H](C)[C@@H](O)[C@]1(C)O	97.1%	102%	80.8%	93.4%	94.8%	91%	87%	98.3%	114%
Cc1cc(N2CCN(c3ccnc4cc(Cl)ccc34)CC2)nc(N2CCOCC2)n1	73.6%	67.6%	88.9%	82.6%	93.9%	51.9%		84.3%	104%
C=C1C(=O)O[C@H]2[C@H]1CC/C(COC(=O)NCCc1ccc(OC)c(OC)c1)=C\CC[C@@]1(C)O[C@@H]21	61.7%	32.8%	61.2%	90.1%	76.8%	78.8%	75%		
Cc1c(/C=C/[N+](=O)[O-])ccc2c1[nH]c1ccccc12	81.3%	96.5%	107%	100%	73.7%	95.5%		81%	113%
COc1ccc(-c2nnc(SCC(=O)c3ccc(Cl)cc3)o2)cc1	104%	96%	88.8%	101%	99.8%	101%	97.1%		
NC(=NCCCC1(c2ccccc2)CCCC1)Nc1ccc(Cl)cc1	28.9%	-15.4% (active)	41.1%	55.9%	-26.6% (active)	43.3%	-50% (active)		
CC(=O)O[C@H]1C(=O)[C@@]2(C)[C@H]([C@H](OC(=O)c3ccccc3)[C@]3(O)C[C@H](OC(=O)[C@H](OC(=O)CCC(=O)OC4CCC(S/N=C(N)/N=C(\N)N(C)C)CC4)[C@@H](NC(=O)c4ccccc4)c4ccccc4)C(C)=C1C3(C)C)[C@]1(OC(C)=O)CO[C@@H]1C[C@@H]2O (some centres not stated)	25.3%	5% (active)	-22.3% (active)	29.8%	17.1%	28.4%	42.9%		
